PubChem BioAssay AID624483 (NMMLSC, 2012)
The whole screen tested about 360,000 compounds, of which about 11,000 (3.1%) were called active. About 2% were inconclusive and are not listed. Many of the other results were omitted from the sample, so actives are more common in it than they were. A number with no mark means an inactive call. No stated cut-off is given here; in the data, active means fluorescence intensity above about 16000; inconclusive means no clear call, values can overlap the other calls; inactive means below that.

Assay: compound fluorescence in toxin protease inhibitor counterscreen, primary screen, artefact control for toxin protease inhibitor project, biochemical, multiplex microsphere, HTS (AID 624483)
Details: compound autofluorescence counterscreen, microsphere flow cytometry; active compounds read high

| SMILES | fluorescence intensity |
| --- | --- |
| COc1ccccc1NC(=O)c1c(Br)cnn1C | 2020 |
| COc1ccc(OCCCCN2CCC(C)CC2)cc1 | 3010 |
| COc1ccc([C@H]2CC(=O)C[C@@H](CCn3cc(CC4CCCC4)nn3)O2)cc1 | 5900 |
| CCOC1=C2[C@H]([C@H]3C(=O)N(c4ccccc4)C(=O)[C@H]3C1)[C@@H](c1ccccc1)N(S(=O)(=O)c1ccc(C)cc1)[C@H]2c1ccccc1 | 5740 |
| Cc1ccc(C)c(S(=O)(=O)N2CCN(c3ncnc4sccc34)CC2)c1 | 3890 |
| Cc1ccc(C(=O)Nc2sc(Cc3ccc4c(c3)OCO4)c(C)c2C(N)=O)cc1 | 5510 |
| O=C(Nc1ccc(Cl)cc1)C1Cc2c(-c3ccc4c(c3)OCO4)ccnc2O1 (stereo not drawn) | 3410 |
| CNC(=O)CN1C(=O)NC(c2ccccc2)(c2ccccc2)C1=O | 4630 |
| COC(=O)c1ccc2c(c1)S(=O)(=O)NC2C (stereo not drawn) | 5730 |
| COCCn1c(C)cc(C2=NNC(=Nc3ccc(F)cc3)SC2)c1C | 20800 (active) |
| Clc1cccc(Cc2c(-c3cccc(Cl)c3)nc3ccc(Cl)cn23)c1 | 8680 |
| NS(=O)(=O)c1ccc(Nc2nc(-c3ccccc3)cs2)cc1 | 23200 (active) |
| O=C1c2ccccc2C(=O)N1CCCc1nc(-c2ccccc2)no1 | 21200 (active) |
| CCCCC[C@H](C)N1C[C@@H](COCc2ccccc2)Oc2cc(N3CCC[C@@H]3CO)ccc2S1(=O)=O | 5890 |
| CCCOc1ccc(C2NC(=O)NC(c3ccccc3)=C2C(C)=O)cc1OCC (stereo not drawn) | 16800 (active) |
| Cc1sc2ccccc2c1CNC[C@H]1O[C@@H](n2ccc(=O)[nH]c2=O)[C@H](O)[C@@H]1O | 6010 |
| CN(C)c1cccc(NC(=O)c2ccc(-c3ccc(F)c(F)c3)c3ccoc23)c1 | 3910 |
| CCOc1ccc(CCN2C(=S)N([C@@H](CC(C)C)CN3CCC[C@@H]3CN3C(=S)NC[C@@H]3Cc3ccc(O)cc3)C[C@@H]2CC(C)C)cc1 | 6060 |
| COc1ccc(S(=O)(=O)N2CCC(C(=O)N3CCOCC3)CC2)cc1OC | 8730 |
| CCN(CC)C(=O)c1sc2nc(-c3ccccc3)ccc2c1N | 4300 |

| SMILES | fluorescence intensity |
| --- | --- |
| Cc1cc(C)cc(Oc2nc3c(C)cccn3c(=O)c2/C=C(\C#N)C(=O)NC2CCS(=O)(=O)C2)c1 (stereo not drawn) | 2120 |
| CS(=O)(=O)N(CC(=O)Nc1ccc(Cl)c(Cl)c1)C1CCCCC1 | 21700 (active) |
| COc1ccc(-c2cc(C(=O)N3CCN(Cc4ccc5c(c4)OCO5)CC3)on2)cc1OC | 5740 |
| CCOc1cc(-c2nc3cc(C)ccn3c2NCC2CCCO2)ccc1O (stereo not drawn) | 4290 |
| O=C(CN(CC1CCCO1)C(=O)CNS(=O)(=O)c1ccccc1)NCc1ccccc1 (stereo not drawn) | 4900 |
| COC(=O)c1ccc(CNC(=O)c2ccc3oc(C(C)C)nc3c2)cc1 | 6320 |
| CN1CCN(C(=O)c2ccc(NC(=O)c3ccc(Br)o3)cc2)CC1 | 5550 |
| COc1ccccc1NC(=O)CC(NCCN(C)C)C(=O)O (stereo not drawn) | 15400 |
| Cc1nc(C(=O)Nc2ccc(Cl)cc2)sc1C1(C)CC(c2ccccc2)=NO1 (stereo not drawn) | 3390 |
| CC1=C(C(=O)N(C)C)CC(CC(=O)NCCN2CCOCC2)C(=O)N1Cc1ccccc1 (stereo not drawn) | 3750 |
| CC1(Cc2cccc(C#N)c2)C(=O)Nc2ccc(-c3cccc(C(F)(F)F)c3)cc21 (stereo not drawn) | 2910 |
| Cc1ccc(-n2c(C)cc(C(=O)CSc3nnc4ccccn34)c2C)cc1 | 2510 |
| CC(=O)Nc1cccc(-c2ccnc3c2CC(C)(C(=O)NCc2ccco2)O3)c1 (stereo not drawn) | 3800 |
| COCCn1c(CN2CCC(Cc3ccccc3)CC2)nc2c1c(=O)n(C)c(=O)n2C | 2950 |
| COc1cc(Cl)c(C)cc1NC(=O)CSc1nnc(-c2cccnc2)n1Cc1ccco1 | 20700 (active) |
| Cc1ccc(S(=O)(=O)NC(C)C(=O)Nc2ccccc2C(=O)N2CCCC2)cc1 (stereo not drawn) | 3260 |
| Cc1c(C(=O)Nc2cccc(S(=O)(=O)N3CCOCC3)c2)oc2ccccc12 | 2760 |
| Cc1ccc(C(=O)N2CCCc3ccccc32)c(Cl)c1 | 3770 |
| COCCn1nnnc1CN1CCC(NC(=O)Nc2cccc(OC)c2)CC1 | 24600 (active) |
| COc1cccc(CNc2nc3cc(-c4csc5ccccc45)sc3c(=O)n2C)c1 | 4090 |

| SMILES | fluorescence intensity |
| --- | --- |
| O=S(=O)(c1ccc(Cl)cc1)N1CCCN(c2ccc(C(F)(F)F)cn2)CC1 | 6060 |
| CCOC(=O)N1CCC(NC(=O)CCc2cn(C)c3ccccc23)CC1 | 22900 (active) |
| CS(=O)(=O)/C(C#N)=C/c1cccn1S(=O)(=O)c1ccc([N+](=O)[O-])cc1 | 5100 |
| O=C(NNS(=O)(=O)c1c(F)cc(F)c(Cl)c1F)C12CC3CC(CC(C3)C1)C2 | 4000 |
| COc1ccc(C2OC(CCc3ccccc3)Cc3[nH]c(=S)[nH]c(=O)c32)cc1 (stereo not drawn) | 5590 |
| CCOC(=O)c1ccc(N2C(=O)CC(N3CCN(C(=O)c4ccccc4)CC3)C2=O)cc1 (stereo not drawn) | 2610 |
| COc1cc(/C=C/CNC[C@H]2O[C@@H](n3cnc(C(N)=O)n3)[C@H](O)[C@@H]2O)ccc1O | 3180 |
| Cc1sc2nc(CC(N)=O)[nH]c(=O)c2c1-c1ccccc1 | 2450 |
| COC(=O)[C@]12CCCCC=C1N(CCC1=CCCCC1)C(=O)[C@H](CC(=O)N1CCSCC1)C2 | 5780 |
| CC(=O)Nc1ccc(SCC(=O)NC(=O)c2ccc(Cl)cc2)cc1 | 3220 |
| Cc1ccc(S(=O)(=O)N2CCCC(C(=O)N3CCN(C)CC3)C2)cc1 (stereo not drawn) | 5490 |
| O=C(O)C1CCCCC1C(=O)Nc1ccc(Cl)cc1 (stereo not drawn) | 25300 (active) |
| CC(=O)Nc1ccc(NC(=O)C2CCCN(S(=O)(=O)c3ccc(Cl)cc3)C2)cc1 (stereo not drawn) | 5830 |
| CC1(C(=O)NS(=O)(=O)c2cccc(F)c2)CCN1C(=O)Cc1ccc(Cl)cc1Cl (stereo not drawn) | 3750 |
| CCc1ccccc1NC(=O)CSc1nnc(CCNC(=O)OC(C)(C)C)o1 | 6490 |
| Cc1ccc(S(=O)(=O)N2CCN(C)CC2)cc1 | 4010 |
| CCN(CC)Cc1c(C(=O)OC)nnn1-c1nonc1N | 2240 |
| COc1ccc(NC(=O)CCCN2C(=O)C(c3ccccc3)Oc3cccnc32)cc1 (stereo not drawn) | 5260 |
